# Source: PubChem BioAssay AID940 (Emory University Molecular Libraries Screening Center, 2007)
# Several values for one entry are separate records, joined by “and”; a condition that tells them apart may be missing. Equal entries are not always repeated. In all, about 260,000 compounds went through this assay and about 2,200 (0.85%) were called active. The sample holds actives, similar compounds and a random draw of the others, so the mix is not that of the screen. A number with no mark means an inactive call.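 The calls were made as follows: active = compounds whose cAMP rise, as percent of the full-agonist control response, exceeds 60; inactive = the rest.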
# Biological target: Prostaglandin E2 receptor EP2 subtype (Homo sapiens) (UniProt P43116)
# Sequence (P43116 whole entry, looked up): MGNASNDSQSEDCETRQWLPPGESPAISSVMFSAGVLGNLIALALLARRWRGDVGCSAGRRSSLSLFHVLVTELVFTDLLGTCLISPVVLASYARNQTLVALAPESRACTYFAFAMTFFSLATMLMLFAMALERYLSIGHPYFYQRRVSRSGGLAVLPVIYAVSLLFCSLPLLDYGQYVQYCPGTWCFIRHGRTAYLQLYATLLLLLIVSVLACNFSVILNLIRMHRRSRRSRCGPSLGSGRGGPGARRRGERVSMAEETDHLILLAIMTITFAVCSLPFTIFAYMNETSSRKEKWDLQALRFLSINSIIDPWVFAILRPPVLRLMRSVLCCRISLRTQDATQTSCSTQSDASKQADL
# Assay: modulation of human EP2 prostaglandin signaling – cell-based, HTRF cAMP, PGE2 stimulation, primary screen (AID 940);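 also: rat C6 glioma line stably carrying human EP2 under a CMV promoter; the protocol text gives 20 µM as final concentration; 100% = response of wells given 1 µM PGE2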
# Conditions: EP2-expressing cells, cAMP HTRF FRET, PGE2 co-stimulation; at 25 µM; active compounds read high
row,SMILES,induction
1,Cc1nn(C(C)C)c(C)c1CN(C)CCOc1ccccc1,-30.9%
2,COC(=O)CSc1nc2c(c(C3CC=CCC3)c1C#N)CCC2 (stereo unspecified),68.1% (active)
3,CC(=O)c1ccc2c(ccc3ccccc32)c1,-39.4%
4,CCC(C)c1ccc(O)c(/C=N/O)c1 (stereo unspecified),4.26%
5,CCC(c1nnnn1C(C)(C)C)N(Cc1ccccc1)Cc1cc2ccc(C)cc2[nH]c1=O (stereo unspecified),12.1%
6,COc1ccc(C2(NCc3ccccc3-n3cccn3)CC2)cc1,7.61%
7,Cc1n[nH]c(=S)n1/N=C/c1ccc(Br)o1,-3.02%
8,NC(=O)C1CCN(Cc2nnnn2Cc2ccccc2)CC1,25.5%
9,CN(C)CCCn1c(SCCN2C(=O)c3ccccc3C2=O)nc2ccccc2c1=O,-26%
10,c1ccc(C(c2nnnn2Cc2ccc3c(c2)OCO3)N2CCN(C3CCCCC3)CC2)cc1 (stereo unspecified),-64.5%
11,Cc1nn(CC#N)c(=O)n1N(C)c1ncc(C(F)(F)F)cc1Cl,2.11%
12,Cc1ccc2[nH]c(=O)c(CN(CCc3ccccc3)Cc3nnnn3C3CCCCC3)cc2c1,71.2% (active)
13,COc1ccc(CN(Cc2cn[nH]c2-c2ccc(O)cc2)CC2CCCO2)cc1 (stereo unspecified),18.7%
14,Cc1nn(CC(=O)Nc2ccc(C#N)cc2)c(C)c1[N+](=O)[O-],40.4%
15,Cc1cc(CN2CCc3c(nc(N4CCCC4)[nH]c3=O)C2)c(C)n1-c1cccnc1,-32.9%
16,CC(=O)Nc1nonc1-c1nc2ccccc2n1Cc1ccccn1,4.24%
17,COCCCn1c(SCC(=O)Nc2cc(Cl)ccc2OC)nc2sc3c(c2c1=O)CCC3,-5.26%
18,Cn1nnc2cc(NC(=O)Nc3ccc(F)cc3)ccc21,-20.8%
19,C/C=N/N(c1ccccc1)c1ccccc1,64.5% (active)
20,CC1(C)CCCC2(C)C3C1[C@@H](O)C2(C)C[C@H]3O (stereo partly specified),15.3%
21,Cc1ccc(NC(=O)CSc2nccc(=O)[nH]2)c(C)c1,-21.1%

row,SMILES,induction
1,CNC(=S)N(Cc1ccccc1)Cc1cc2cccc(C)c2[nH]c1=O,-48.1%
2,CCS(=O)(=O)N1CCN(c2nc3ccccc3s2)CC1,-84.9%
3,CCc1ccc(NC(=O)C2CCN(C(=O)c3cccs3)CC2)cc1,15.7%
4,CCn1c2ccccc2c2cc(CC(N)=O)ccc21,13.3%
5,CCCN(CC)c1nc2c(C)cccn2c(=O)c1/C=C1\SC(=S)N(CCCOC)C1=O,23%
6,Cc1ccccc1-c1n[nH]c(=S)n1C,25.6%
7,CS(=O)(=O)N1CCCc2cc(C(O)CN3CCN(c4cnccn4)CC3)ccc21 (stereo unspecified),-3.55%
8,c1ccc(-c2cc(N3CCCCC3)c3ccccc3n2)cc1,40.2%
9,O=C(CCSc1nc(-c2ccco2)cc(C(F)(F)F)n1)NC1CCCCC1,-7.93%
10,CC1CCCCN1CC(=O)NCc1ccc2c(c1)OCO2 (stereo unspecified),8.14%
11,CCc1c(C)nc(NC2CCN(C(=O)c3cccc(N(C)C)c3)CC2)[nH]c1=O,-19.1%
12,NC(=O)COc1ccc(C23CC4CC(CC(C4)C2)C3)cc1,87.8% (active)
13,CCOC(=O)C1=C(c2ccccc2)NC(=S)NC1c1ccc(Cl)cc1 (stereo unspecified),47.1%
14,COC(=O)c1sccc1NC(=O)COc1ccc(Cl)cc1,61.7% (active)
15,Cc1cc(C)cc(NS(=O)(=O)c2ccc(Oc3ncc(C(F)(F)F)cc3Cl)cc2)c1,57.5%
16,COc1cccc(/C(O)=C2/C(=O)C(=O)NC2c2cccs2)c1 (stereo unspecified),4.28%
17,Cc1nn2c(c1-c1ccccc1)N=C(c1ccco1)CC2c1ccccc1 (stereo unspecified),83.8% (active)
18,O=c1c2ccccc2c(-c2ccccc2)nn1Cc1ccccc1,66.7% (active)
19,COc1ccc2nc(C)cc(SCC(=O)Nc3ccccc3Br)c2c1,-51.4%
20,COc1ccccc1NC(=S)N1CCN(C(c2ccccc2)c2ccccc2)CC1,61.4% (active)
21,Cc1cc2ccccc2nc1SCC(=O)Nc1ccccc1F,39.1%

row,SMILES,induction
1,Cc1cc(-c2cnc(C)nc2C2CCN(C(=O)Cc3ccc(C)s3)CC2)on1,-15.1%
2,O=C(CSc1nnc2c(n1)[nH]c1ccc(F)cc12)Nc1cccc2ccccc12,-43.9%
3,O=C(CSc1nnc(-c2ccccc2)o1)N1CCOCC1,1.42%
4,CN(C)Cc1ccc(F)cc1Sc1cc(Cl)ccc1Cl,75.3% (active)
5,CC1(C)Cc2c(C#N)c(SCc3nc4ccccc4[nH]3)nc(N3CCOCC3)c2CO1,-21.7%
6,O=Cc1ccc(Oc2cccc(C(F)(F)F)c2)nc1,16.6%
7,CC(C)CCSc1ncnc2c1oc1nc3c(cc12)COC(C)(C)C3,29.9%
8,O=C(CN1CCCCCC1)N1c2ccccc2Sc2ccc(C(F)(F)F)cc21,41.5%
9,NC(=O)c1nnn(-c2ccc(S(=O)(=O)N3CCCCC3)cc2)c1N,11.5%
10,C=C(C)Cn1c(N2CCC(C)CC2)nc2c1c(=O)[nH]c(=O)n2C,-6.93%
11,CCOc1ccc(NC(=O)CSc2ncnc3c2sc2ccccc23)cc1,78.8% (active)
12,C=CCNC(=O)CN1CCC(c2ccccc2F)CC1,-47.4%
13,CC(C)n1c(=O)oc2cc(S(=O)(=O)N3CCCC(C(N)=O)C3)ccc21 (stereo unspecified),-51.2%
14,CC(C)N(C(=O)CSc1nc(COc2ccccc2)nc2ccccc12)C(C)C,60.5% (active) and 78.3% (active)
15,CC[N+](C)(CC[N+](C)(C)C)Cc1cc2ccccc2o1 (stereo unspecified),-3.15%
16,CCC(=O)OCc1c(C(F)(F)F)nn(C)c1Oc1cccc(C(F)(F)F)c1,62.3% (active)
17,C=CCNC(=O)CSc1nc(-c2ccc(OC)cc2)cc(C(F)(F)F)n1,-95.2%
18,CCn1c(SCC(=O)Nc2cc(Cl)ccc2Cl)nc2sc(C)c(C)c2c1=O,8.59%
19,COC(=O)CSc1nc2ccccc2c(=O)n1Cc1ccccc1,47.6%
